PubChem BioAssay (EPA / NIEHS)
Records with an inconclusive call do not appear. Active and inactive are the calls of the source. Rule for the calls, unless noted: active = hit-call score of the fitted dose curve at least 0.9, where 1 is the maximum; inactive = score below 0.9.

Experiments:
[1] = CCTE_Mundy_HCI_Cortical_NOG_NeuriteCount: CCTE's Neurite Outgrowth Assay in rat cortical cells for Neurite Count, Mundy Lab (AID 2284212);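 note: cells fixed about two days after chemical exposure began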
Procedure, shortened: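 Neurite number per cell from high-content imaging of betaIII-tubulin immunostaining, with Hoechst nuclear counterstain.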

[2] = CCTE_Mundy_HCI_Cortical_Synap_Neur_Matur_NeuriteLength: CCTE's Synaptogenesis and Neurite Maturation Assay in rat cortical cells for Neurite Length, Mundy Lab (AID 2284214)
Procedure, shortened: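 Rat primary cortical cultures, AraC added DIV 5, dosed DIV 7 through DIV 12 […]. Fixed, MAP2/synaptophysin immunostained with Hoechst; neurite length by high-content imaging, fitted in positive direction versus DMSO.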

[3] = CCTE_Mundy_HCI_Cortical_Synap_Neur_Matur_NeuriteSpotCountPerNeuron: CCTE's Synaptogenesis and Neurite Maturation Assay in rat cortical cells for Neurite Spot Count per Neuron Count, Mundy Lab (AID 2284215)
Procedure, shortened: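 Developing rat cortical neurons, with glia suppressed by AraC, are exposed to chemicals from DIV 7 to DIV 12. Automated fluorescence imaging of MAP2-labelled neurites and synaptophysin puncta yields a count per neuron, normalised against DMSO wells.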

[4] = CCTE_Mundy_HCI_Cortical_Synap_Neur_Matur_SynapseCount: CCTE's Synaptogenesis and Neurite Maturation Assay in rat cortical cells for Synapse Count, Mundy Lab (AID 2284218)
Procedure, shortened: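 Rat primary cortical cultures, AraC at DIV 5, chemical dosing DIV 7 to DIV 12 (288.33 h). Fixed cells stained for MAP2, synaptophysin and Hoechst; synapses per neuron counted by high-content imaging, loss of signal versus DMSO.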

[5] = CCTE_Mundy_HCI_Cortical_Synap_Neur_Matur_NeuriteCount: CCTE's Synaptogenesis and Neurite Maturation Assay in rat cortical cells for Neurite Count, Mundy Lab (AID 2284222);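 note: exposure from day 7 to day 12 in vitro with readout at day 12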
Procedure, shortened: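 Rat primary cortical cells; AraC added at DIV 5, chemicals dosed with media change at DIV 7 through DIV 12. MAP2/synaptophysin/Hoechst immunostaining, high-content imaging of neurite number; fitted relative to DMSO.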

[6] = CCTE_Mundy_HCI_Cortical_Synap_Neur_Matur_CellBodySpotCount: CCTE's Synaptogenesis and Neurite Maturation Assay in rat cortical cells for Cell Body Spot Count, Mundy Lab (AID 2284223)
Procedure, shortened: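 Chemicals were applied to AraC-treated rat primary cortical cells at DIV 7 and measured at DIV 12. Fixed cells were labelled for MAP2, synaptophysin and nuclei, and high-content imaging gave cell body synaptophysin spot counts per neuron relative to DMSO.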

[7] = CCTE_Mundy_HCI_hNP1_Pro_ResponderAvgInten: CCTE's Proliferation Assay in human neuroprogenitor cells, Mundy Lab (AID 2284224; active = hit-call score of the fitted dose curve at least 0.9, where 1 is the maximum;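 note: human neural progenitor cells hNP1 derived from WA09 embryonic stem cells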)
Procedure, shortened: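 Proliferation read as average intensity of BrdU-positive cells, imaged at 26.25 h post-dosing: chemical exposure started after 40–44 h culture, BrdU during final 4 h, paraformaldehyde fixation. Positive-direction fit relative to DMSO.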

[8] = UKN2_HCS_IMR90_cell_viability: Viability Assessment in the University of Konstanz (UKN) Leist Lab Neural Crest Cell Migration Assay in human induced IMR90 Pluripotent Stem Cells (UKN2) (AID 2284233);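 note: viability of neural crest cells differentiated from IMR90 iPSC measured by calcein-AM fluorescence imaging; cells exposed to compound for 24 h after a 24 h migration phase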
Procedure, shortened: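 Neural crest cells derived from IMR90 iPSC migrate into a stopper-free zone for 24 h in EGF/FGF medium, then are exposed to compound for 24 h. Viability assessed by calcein-AM and Hoechst staining with high-content imaging, fitted bidirectionally versus DMSO.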

[9] = CCTE_Mundy_HCI_Cortical_NOG_NeuronCount: CCTE's Neurite Outgrowth Assay in rat cortical cells for Neuron Count, Mundy Lab (AID 2284236; active = hit-call score of the fitted dose curve at least 0.9, where 1 is the maximum;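 note: neurons counted by imaging betaIII-tubulin and Hoechst stained cortical cells; cells exposed to compound for about 48 hours before fixation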)
Procedure, shortened: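 Read-out: neuron number by high-content imaging of betaIII-tubulin (Alexa Fluor-488) and Hoechst-labelled rat primary cortical cells.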

[10] = CCTE_Mundy_HCI_Cortical_NOG_BPCount: CCTE's Neurite Outgrowth Assay in rat cortical cells for Branch Point Count, Mundy Lab (AID 2284237)
Procedure, shortened: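 Measured 50.33 h after dosing, this morphology endpoint uses rat primary cortical cultures labelled for betaIII-tubulin. Branch points are quantified by high-content imaging, with DMSO as negative control and baseline.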

[11] = CCTE_Mundy_HCI_hNP1_Casp3_7: CCTE's Caspase-Glo 3/7 Assay in human neuroprogenitor cells for Apoptosis, Mundy Lab (AID 2284240)
Procedure, shortened: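 Luminescent caspase-3/7 readout, 26.5 h post-dose, in human neural progenitor cells from WA09 embryonic stem cells. Cells grew 40–44 h at 37 °C, 5% CO2 before chemical addition. Activity analysed as signal increase over DMSO baseline.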

[12] = CCTE_Mundy_HCI_hNP1_CellTiter: CCTE's Cell Titer-Glo 2 Assay in human neuroprogenitor cells for Viability, Mundy Lab (AID 2284241; active = hit-call score of the fitted dose curve at least 0.9, where 1 is the maximum;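 note: a hit is a drop in ATP luminescence versus DMSO meaning reduced viability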)
Procedure, shortened: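 Viability read as luminescent ATP content (CellTiter-Glo, 30 min room temperature) twenty-four hours after dosing, relative to DMSO. Cells: WA09-derived hNP1 neuroprogenitors on poly-L-ornithine/laminin, plated 40 to 44 hours before chemical.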

[13] = CCTE_Mundy_HCI_Cortical_Synap_Neur_Matur_NeuronCount: CCTE's Synaptogenesis and Neurite Maturation Assay in rat cortical cells for Neuron Count, Mundy Lab (AID 2284242; active = hit-call score of the fitted dose curve at least 0.9, where 1 is the maximum)
Procedure, shortened: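 Rat primary cortical cells, AraC added at DIV 5, dosed with media change from DIV 7 to DIV 12. Fixed, Hoechst-stained and immunolabelled for MAP2 and synaptophysin; neuron number counted by high-content imaging, loss fitted versus DMSO.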

[14] = IUF_NPC2c_oligodendrocyte_migration_120hr: Leibniz Research Institute for Environmental Medicine (IUF) 120-hour Neural Progenitor Cell Migration Assay for Oligodendrocyte Migration (NPC2c) (AID 2284297);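 note: O4-positive oligodendrocyte migration distance divided by radial glia migration distance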
Procedure, shortened: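 Using fetal brain neural progenitor spheres differentiating in N2 medium at 37C, compounds were present for 120 h. Oligodendrocyte migration distance, normalized to radial glia migration, was measured from imaged O4 staining.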

[15] = IUF_NPC2a_radial_glia_migration_120hr: Leibniz Research Institute for Environmental Medicine (IUF) 120-hour Neural Progenitor Cell Migration Assay for Radial Glia Migration (NPC2a) (AID 2284298)
Procedure, shortened: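 Exposure of 0.3 mm primary hNPC spheres runs day 0 to 120 h with a half-volume medium change at day 3. Fixed cells get Hoechst staining; high-content analysis of nuclear positions yields radial glia migration distance per well, compared against DMSO controls.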

[16] = IUF_NPC2a_radial_glia_migration_72hr: Leibniz Research Institute for Environmental Medicine (IUF) 72-hour Neural Progenitor Cell Migration Assay for Radial Glia Migration (NPC2a) (AID 2284299)
Procedure, shortened: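 Human fetal neural progenitor spheres (0.3 mm) plated on poly-D-lysine/laminin in N2 differentiation medium and exposed from day 0 at 7 concentrations; radial glia migration distance from sphere edge measured at 72 h on brightfield images, mean of four directions, vs DMSO.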

[17] = IUF_NPC2b_neuronal_migration_120hr: Leibniz Research Institute for Environmental Medicine (IUF) 120-hour Neural Progenitor Cell Migration Assay for Neuron Migration (NPC2b) (AID 2284300)
Procedure, shortened: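 Fetal human NPC spheres migrate on PDL/laminin during 120 h compound treatment; neuronal migration distance, glia-normalized, scored versus DMSO control.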

[18] = IUF_NPC3_neuronal_differentiation_120hr: Leibniz Research Institute for Environmental Medicine (IUF) 120-hour Neuronal Differentiation Assay (NPC3) (AID 2284301)
Procedure, shortened: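 Human fetal (GW 16-19) neural progenitor spheres (0.3 mm) plated on poly-D-lysine/laminin in N2 differentiation medium, exposed 120 h at 37C with half-medium renewal day 3; 7 concentrations. TUBB3+ cells as % of Hoechst nuclei, CNN-identified; DMSO baseline.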

[19] = IUF_NPC4_neurite_area_120hr: Leibniz Research Institute for Environmental Medicine (IUF) 120-hour Neuronal Morphology Assay for Neurite Area (NPC4) (AID 2284305; active = hit-call score of the fitted dose curve at least 0.9, where 1 is the maximum)
Procedure, shortened: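 Human fetal neural progenitor spheres (0.3 mm) plated on poly-D-lysine/laminin in N2 differentiation medium, exposed 120 h (7 concentrations, DMSO ≤0.1%, half-medium refresh day 3). Fixed, TUBB3 immunostained; mean neurite area per neuron by Omnisphero skeletonization.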

[20] = IUF_NPC2-5_cytotoxicity_72hr: Cytotoxicity Assessment at 72 hours in the Leibniz Research Institute for Environmental Medicine (IUF) Neural Progenitor Cell Migration and Differentiation Assay for Cytotoxicity (NPC2-5) (AID 2284306; active = hit-call score of the fitted dose curve at least 0.9, where 1 is the maximum;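 note: LDH release into supernatant measured by resorufin fluorescence marking membrane damage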)
Procedure, shortened: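 Human fetal primary neural progenitor spheres (0.3 mm) plated on poly-D-lysine/laminin in N2 differentiation medium, exposed from day 0 at 37C. LDH-dependent resazurin-to-resorufin fluorescence in supernatant at 72 h; 7 concentrations, DMSO at most 0.1%.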

[21] = IUF_NPC2-5_cell_number_120hr: Cell Number Assessment at 120 hours in the Leibniz Research Institute for Environmental Medicine (IUF) Neural Progenitor Cell Migration and Differentiation Assay (NPC2-5) (AID 2284308);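 note: count of Hoechst-stained nuclei in migration zone around plated human neural progenitor spheres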
Procedure, shortened: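 Seven-point serial dilutions plus solvent control were applied to plated 0.3 mm hNPC spheres at differentiation start, with medium half-replaced at day 3. Nuclei positive for Hoechst in the migration zone were enumerated at 120 h.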

[22] = IUF_NPC2-5_viability_120hr: Viability Assessment at 120 hours in the Leibniz Research Institute for Environmental Medicine (IUF) Neural Progenitor Cell Migration and Differentiation Assay (NPC2-5) (AID 2284312)
Procedure, shortened: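 Human fetal neural progenitor spheres (0.3 mm) plated on poly-D-lysine/laminin in N2 differentiation medium, exposed 120 h with half-medium refresh at day 3. Viability by alamar blue resazurin fluorescence; 7 concentrations, DMSO max 0.1%.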

[23] = CCTE_Mundy_HCI_iCellGluta_NOG_NeuriteLength: CCTE's Neurite Outgrowth Assay in iCellGluta cells for Neurite Length, Mundy Lab (AID 2284318; active = hit-call score of the fitted dose curve at least 0.9, where 1 is the maximum)
Procedure, shortened: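 Automated high-content imaging of betaIII-tubulin (Alexa Fluor-488) and Hoechst-stained cells gave neurite length, normalized to the DMSO baseline.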

[24] = IUF_NPC1_cytotoxicity_72hr: Cytotoxicity Assessment at 72 hours in the Leibniz Research Institute for Environmental Medicine (IUF) Neural Progenitor Cell Proliferation Assay (NPC1) (AID 2284332; active = hit-call score of the fitted dose curve at least 0.9, where 1 is the maximum;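 note: rising LDH signal means more cytotoxicity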)
Procedure, shortened: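 Human fetal neural progenitor spheres (0.3 mm) in EGF/FGF proliferation medium, 37C, exposed 72 h without renewal. LDH release in supernatant read by resorufin fluorescence; gain of signal scored relative to dynamic range.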

Measured: AC50

C[C@@H]1CCO[C@H]2Cn3cc(C(=O)NCc4ccc(F)cc4F)c(=O)c(O)c3C(=O)N12
inactive: [1] | [2] | [5] | [6] | [8] | [9] | [10] | [13] | [14] | [15] | [16] | [17] | [18] | [19] | [20] | [21] | [22] | [23] | [24]
active: [3] 3.63 µM | [4] 3.05 µM | [7] 15.6 µM | [11] 10.1 µM | [12] 14.9 µM
